Source: PubChem (several laboratories)
SARS 3CLpro inh-1: SARS-CoV 3CLpro protease inhibition. hit rate 0.14% among 290,000. P0C6X7. AID 1706. recombinant SARS-CoV 3CLpro, quenched FRET peptide cleavage. inhibition, % at 6 µM; in the data active = inhibition above about 12%
BoNT-F LC inh: blocks Botulinum neurotoxin F light chain protease | inhibition, % at 10 µM | hit rate 0.22% among 360,000 | Multiplex microsphere protease cleavage assay, flow cytometry; in the data active = inhibition above about 35%, passing the limit was not always enough; inconclusive = no clear call, values can overlap the other calls; also: plate controls were buffer without enzyme for full effect and enzyme alone for no effect
Autofluor counter: compound fluorescence in toxin protease inhibitor counterscreen; compound autofluorescence counterscreen, microsphere flow cytometry; active compounds read high; fluorescence intensity (concentration not given with the values); hit rate 3.1% among 360,000; AID 624483; in the data active = fluorescence intensity above about 16000; inconclusive = no clear call, values can overlap the other calls
BJeLR lethal: kills HRASV12-expressing BJeLR cells | BJeLR (HRASV12) viability, CellTiter-Glo ATP luminescence, 48 h | inhibition, % (no concentration beside the values) | hit rate 0.17% among 300,000; in the data active = inhibition above about 50%; inconclusive = no clear call, values can overlap the other calls
Anthrax LF prot: inhibitors of Bacillus anthracis lethal factor protease. P15917. multiplex microsphere protease cleavage assay, LF. inhibition, % at 10 µM. hit rate 0.12% among 360,000. AID 588501; also: plate controls were buffer without enzyme for full effect and enzyme alone for no effect
Target sequence (P15917 whole entry, looked up): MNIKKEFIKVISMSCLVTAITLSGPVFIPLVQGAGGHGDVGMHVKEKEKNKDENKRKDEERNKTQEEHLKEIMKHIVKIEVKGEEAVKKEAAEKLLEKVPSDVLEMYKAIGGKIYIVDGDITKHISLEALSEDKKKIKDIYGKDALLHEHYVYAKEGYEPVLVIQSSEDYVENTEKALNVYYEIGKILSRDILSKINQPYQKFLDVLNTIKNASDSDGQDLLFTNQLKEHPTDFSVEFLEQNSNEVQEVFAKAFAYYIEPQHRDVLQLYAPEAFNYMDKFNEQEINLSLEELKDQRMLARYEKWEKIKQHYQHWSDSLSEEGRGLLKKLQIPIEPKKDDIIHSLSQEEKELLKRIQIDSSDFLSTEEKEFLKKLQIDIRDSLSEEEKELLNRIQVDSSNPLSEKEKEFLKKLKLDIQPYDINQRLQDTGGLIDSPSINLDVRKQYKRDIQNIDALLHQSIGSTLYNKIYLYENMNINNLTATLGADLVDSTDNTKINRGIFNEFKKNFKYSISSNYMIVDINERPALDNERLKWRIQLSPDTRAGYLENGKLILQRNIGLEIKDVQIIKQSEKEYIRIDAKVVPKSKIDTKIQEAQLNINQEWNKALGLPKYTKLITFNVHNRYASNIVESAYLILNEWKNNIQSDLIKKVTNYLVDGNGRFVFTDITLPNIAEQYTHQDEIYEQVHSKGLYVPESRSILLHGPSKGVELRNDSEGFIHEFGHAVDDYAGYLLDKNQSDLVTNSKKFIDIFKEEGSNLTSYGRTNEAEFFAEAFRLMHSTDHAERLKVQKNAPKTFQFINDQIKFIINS
BoNT A protease: inhibitors of Botulinum neurotoxin A light chain protease. multiplex microsphere protease substrate cleavage, flow cytometry. inhibition, % at 10 µM. hit rate 0.17% among 360,000. AID 588499; also: plate controls were buffer without enzyme for full effect and enzyme alone for no effect
SARS 3CLpro inh-2: confirmation of SARS coronavirus 3C-like protease inhibitors. shares compounds with SARS 3CLpro inh-1. QFRET protease activity assay, 3CLpro. inhibition, % at 6 µM. hit rate 36% among 380. AID 1879; in the data active = inhibition above about 13%
Starred values were filed as active, the others as inactive; ? = inconclusive; . = not tested or not shown. Hits are enriched below; roughly 3.6% of the tested compounds scored in any of these assays. Rule as the data show it, unless noted: active = inhibition above about 30%; inconclusive = no clear call, values can overlap the other calls; inactive = below that.

SMILES	SARS 3CLpro inh-1	BoNT-F LC inh	Autofluor counter	BJeLR lethal	Anthrax LF prot	BoNT A protease	SARS 3CLpro inh-2
CC(C)c1ccc(NC(=O)c2cc(-c3cc(F)ccc3OCC3CCCO3)n[nH]2)cc1 (stereo not given)	.	-7	3358	.	-1	0	.
O=C(NCCc1ccccc1)C(=O)NCC1OCCN1S(=O)(=O)c1ccc2c(c1)OCCO2 (stereo not given)	15*	4	5005	2	-5	3	0
COc1ccc(/C(N)=N/OC(=O)CSc2ccccc2)cc1OC	13*	-29	3341	2	-8	-3	-1
Cc1ccc2[nH]c3c(c2c1)CN(C(=O)CN1c2ccc(F)cc2CCC1C)CC3 (stereo not given)	44*	-11	21807*	0	-8	?	28*
COc1ccc(OCC(=O)N2CCN(C(=O)c3ccccc3)CC2)cc1	-7	-14	2863	2	-1	0	.
c1ccc(C2CC(c3ccccc3)C(c3ccccc3)N2)cc1 (stereo not given)	5	-28	4208	1	5	-4	.
O=c1[nH]c(=O)n(-c2ccc(F)cc2)c2c1C(C(F)(F)F)(C(F)(F)F)N=C(c1ccc(F)cc1)N2	1	-7	2529	32	-2	0	.
CC(NC(=O)CCCc1nnc2n(C)c(=O)c3sccc3n12)c1ccccc1 (stereo not given)	-3	4	3856	6	0	0	.
CCCOc1ccc(/C=N/NC(=O)c2ccc3c(c2)OCO3)c(OCCC)c1	5	-2	3135	10	7	-1	.
CC(C)C[C@H](NC(=O)CCCn1nnc2ccccc2c1=O)C(=O)O	1	0	4309	0	-3	1	.
COc1ccc(-c2c(=O)n(OCc3ccccc3[N+](=O)[O-])c3ccccc3[n+]2[O-])c(OC)c1	-5	2	4705	3	-8	0	.
O=C(Oc1cccnc1)c1ccccc1[N+](=O)[O-]	20*	2	2285	0	-1	0	51*
O=C(OCC(=O)N1c2ccccc2Sc2ccccc21)c1cccnc1	21*	1	4651	-8	-2	0	22*
COc1cc(OC)c(OC)cc1/C=C1\Oc2cc(OCC(=O)N3Cc4ccccc4C[C@H]3C(=O)O)ccc2C1=O	12*	-2	5869	-7	-6	0	4
CCCCOc1ccc(CONS(=O)(=O)c2ccc(NC(C)=O)cc2)cc1Cl	19*	-1	2103	2	0	0	8
CCOC(=O)c1ccccc1NC(=O)Cc1ccc(OC)c(S(=O)(=O)N2CCOCC2)c1	.	1	2779	.	-2	0	.
COc1ccc(C(C(=O)NCC2CCCO2)N(C(=O)Cn2nnc3ccccc32)c2ccc(NC(C)=O)cc2)c(OC)c1 (stereo not given)	18*	-7	3666	2	3	0	11
O=C(N/N=C/c1ccncc1)c1cccc(S(=O)(=O)Nc2ccc(Cl)cc2)c1	62*	-2	4449	4	-7	-1	-1
COc1cc(NC(=O)C2CC(c3cccc(Br)c3)=NO2)cc(OC)c1OC (stereo not given)	13*	0	3964	-1	16	5	2
Cc1ccc(C=Nc2cc([N+](=O)[O-])ccc2C)s1	4	-3	1981	-6	0	0	.
COc1ccc(C(=O)Oc2cccnc2)cc1	25*	0	2454	-4	0	0	39*
O=C(/C=C/c1ccc(Cl)c([N+](=O)[O-])c1)NCc1cccnc1	18*	14	3923	1	0	1	18*
Cn1c(SC/C=C/c2ccccc2)nnc1-c1cnccn1	-1	0	2305	3	1	1	.
CN(C)S(=O)(=O)c1cccc(NC(=S)N/N=C/c2cc(Br)ccc2O)c1	15*	-2	3530	8	0	0	5
Cc1noc(NS(=O)(=O)c2ccc(NC(=O)c3oc4ccc(Cl)cc4c3C)cc2)c1C	12*	-2	5809	-5	8	-1	7
SMILES	SARS 3CLpro inh-1	BoNT-F LC inh	Autofluor counter	BJeLR lethal	Anthrax LF prot	BoNT A protease	SARS 3CLpro inh-2
O=C(Oc1ccc2cccc(OC(=O)N3CCOCC3)c2c1)N1CCOCC1	13*	-26	5113	5	1	-2	-1
Cn1c(NCCN2CCCC2)nc2cc(-c3cccc(C(F)(F)F)c3)sc2c1=O	.	-1	3004	.	2	0	.
Cc1ccc(S(=O)(=O)N2C[C@H]3N(C(=O)OC(C)C)N(C(=O)OC(C)C)C[C@H](OC(=O)NCC4CCCCC4)[C@@]3(O)C2)cc1	.	-2	3751	.	-4	0	.
Cc1cnn(CCC(=O)NNC(=S)NCC(C)C)c1	-4	-8	3437	7	-2	-1	.
Cn1nc(-c2ccc(Cl)cc2)nc2c(=O)n(C)c(=O)nc1-2	18*	.	.	19	.	.	48*
COc1ccc(CNC(=O)C2CCCN2C(=O)NCc2ccccc2)cc1 (stereo not given)	0	14	3465	-4	1	2	.
O=C(/C=C/c1cccs1)Nc1scc(-c2ccccc2)c1C(=O)O	23*	-26	4569	15	-4	-5	61*
CC(=O)NCC(=O)OCC(=O)c1ccc(C)c(C)c1	-1	-4	9982	0	-5	-1	.
O=C(CN1CCSCC1)N1CCc2[nH]c3ccc(Br)cc3c2C1	22*	.	.	-4	.	.	75*
C=CCn1c(CSc2ccc(C)cc2)n[nH]c1=S	0	-2	5600	-5	-2	1	.
N#Cc1ccc(CSc2ncnc3c2cnn3Cc2ccccc2)cc1	-8	9	4551	9	-6	2	.
COC(=O)C1=C(C)NC(=S)NC1c1ccc(-c2ccccc2C(=O)OC)o1 (stereo not given)	13*	-3	3760	10	-4	0	-5
Nc1cc2nn(-c3ccccc3)nc2cc1Cl	12*	-2	3838	-3	-1	5	-4
Cc1ccc(-c2nc3ccc(Br)cn3c2Cc2ccsc2)cc1	.	-20	5688	.	10	19	.
COc1cccc(C(C(=O)NCC2CCCO2)N(C(=O)Cn2nnc3ccccc32)c2ccc(NC(C)=O)cc2)c1OC (stereo not given)	15*	-3	4163	7	3	-2	9
O=C(O)c1ccc(CN(Cc2ccccc2)S(=O)(=O)c2ccc(Cl)cc2)cc1	13*	-6	3864	-3	5	-1	4
O=C(C[C@H]1C/C=C\CCC(=O)OC[C@H]2CCCN2C1=O)NCCO	.	2	3325	.	-1	0	.
CCOC(=O)c1c(C)[nH]c(C(=O)OCC(=O)c2ccccc2)c1C	.	-7	5980	-6	4	0	.
